Screens (PubChem BioAssay)
CHX counter: counter-screen for Shiga toxin inhibitors: cycloheximide protein synthesis inhibition | cell reporter, cycloheximide protein synthesis inhibition counterscreen | max response, % | AID 2314 | actives 12% (n = 300,000); in the data active = max response mostly above about 13%, no sharp cut-off; inactive = mostly below about 14%; note: read at 38.3 µM for the half of the compounds with a filed dose
Shiga toxin inh: blocks Shiga toxin action in Vero cells. actives 9.2% (n = 290,000). inhibition, % at 38.7 µM. Vero cells, Shiga toxin protein synthesis inhibition reporter; in the data active = inhibition mostly above about 28%, no sharp cut-off; inactive = mostly below about 43%
SARS PLP yeast: inhibitors of SARS-CoV papain-like protease in yeast; S. cerevisiae expressing SARS-CoV PLpro, growth rescue; Potency, µM (top dose mostly 32.9 µM), most hits filed as activators; actives 0.19% (n = 330,000); AID 485353; calls by dose curve; note: nearly all actives have a fitted effect of over 55% in size
AMA1 RON2 block: disrupts binding of P. falciparum AMA1 to RON2. Potency, µM (top dose mostly 58.2 µM), actives largely listed as inhibitors. actives 0.2% (n = 360,000). AlphaScreen AMA1-biotinylated RON2 peptide binding. AID 720542; note: nearly all actives have a fitted effect of over 45% in size
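AMA1 (3D7) with his tag at 25 nM final met compounds first, then biotinylated RON2 peptide at 25 nM; detection used donor plus acceptor beads, 10 µg/mL apiece, read by AlphaScreen after 30 min at room temperature.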
Pf growth 48h: inhibits P. falciparum growth in the first generation, 48 h. Potency, µM (highest dose often 28.7 µM), most hits filed as inhibitors. P. falciparum luciferase growth in erythrocytes, 48 h. actives 5.9% (n = 310,000)
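Growth was read as firefly luciferase luminescence after a 48 h, 37 C, 5% CO2 exposure of compounds to reporter-bearing P. falciparum cultures (0.1% parasitemia, 2% hematocrit final) in Albumax-supplemented RPMI 1640.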
Pf growth 96h: inhibits malaria parasite growth, 96 h; AID 504834; P. falciparum luciferase reporter growth, 96 h; actives 6.9% (n = 320,000); Potency, µM (titrated, usually from 28.7 µM), actives largely listed as inhibitors
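P. falciparum expressing integrated firefly luciferase grown in erythrocytes (2% hematocrit, 0.05% parasitemia final) with compounds for 96 hours at 37 C, 5% CO2. Growth inhibition read as loss of luminescence after adding luciferase detection reagent.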
A number is an active result; - = inactive; ? = inconclusive; . = not tested or not shown; [ ] = another dose, or the depositor's remark. Compounds with a hit are over-represented: about 19% of the library has one in this group of screens. Unless noted, calls come from the whole dose curve; as a rule, active = well fitted curve in the direction sought with a large enough effect; inconclusive = small, poorly fitted or top-dose-only effect, or another doubt; inactive = no such curve, though single readings can be large; an effect the other way counts as inactive or inconclusive.

SMILES	CHX counter	Shiga toxin inh	SARS PLP yeast	AMA1 RON2 block	Pf growth 48h	Pf growth 96h
CC(=O)Nc1nc2n(n1)C(c1ccc(F)cc1)C=C(c1ccccc1)N2 (stereo not drawn)	-	-	-	-	?	-
Cn1cc(Cl)cc(C(=O)Nc2ccccc2)c1=O	34	59	-	-	-	-
CN(C)c1ccc(-c2nnn(Cc3ccccc3Br)n2)cc1	17	-	-	-	?	?
CCOC(=O)c1c(-c2ccccc2Cl)csc1NC(=O)CSc1nc(C)cc(=O)[nH]1	-	-	-	-	-	12µM
CCCOc1ccc(C(=O)Nc2ccc(N(C)C)cc2)cc1	47	141	-	-	-	.
CCOc1ccc(-c2cn(-c3ccccc3OC)c(=S)[nH]2)cc1	18	52	-	-	?	-
Cn1nc(C(=O)NC2CCC(O)CC2)c2ccccc2c1=O (stereo not drawn)	.	.	-	-	-	-
O=C(Cc1ccc(F)cc1)Nc1nnc(-c2ccc(F)cc2)o1	-	-	-	-	?	?
CCOC(=O)C1CC(CN2C(=O)c3ccccc3C2=O)OC1=O (stereo not drawn)	.	.	.	-	.	.
CC(=O)Nc1ccc(NC(=O)c2ccc3c(c2)CCN3S(C)(=O)=O)cc1	-	-	-	-	-[0.00184 µM]	-
CCN(CC)c1ccc(/C=N/NC(=O)c2nnn(-c3nonc3N)c2-c2ccc(C)cc2)cc1	-	-	-	-	?	5.9µM
CN(C(=O)C(Cl)Cl)C1CC2C=CC1C2 (stereo not drawn)	-	-	-	-	-	-
CC(C(=O)c1ccc(-c2ccccc2)cc1)[n+]1ccccc1 (stereo not drawn)	-	-	-	-	8.3µM	2.3µM
COc1ccc(NC(=O)c2ccco2)cc1N	64.7	65.5	-	-	-	8.28µM
COc1ccc(/C=N\n2nnc3ccccc32)cc1	28	-	-	-	-	0.41µM
CCOC(=O)CSc1nc(N)c2c3c(sc2n1)CCCC3	25.1	-	-	-	.	-
Oc1ccc(/C=N/N(Cc2ccccc2)c2ccccc2)c(O)c1O	-	-	-	-	?	?
CCOc1ccc(CCNC(=O)C2CSC3(C)CCC(=O)N23)cc1OCC (stereo not drawn)	-	-	-	-	?	?
O=C1/C(=N\S(=O)(=O)c2cccs2)C([n+]2cccc(Cc3ccccc3)c2)=C([O-])c2ccccc21	-	-	-	-	1.7µM	0.74µM
COc1cc2ccccc2cc1C(=O)NC(=S)Nc1ccc(C(=O)O)cc1	-	-	-	-	-	-
NNCc1ccccc1	.	.	.	32µM	.	.
OCCNCc1ccc(-c2ccccc2)cc1	-	-	-	-	-	-
COCCNC(=O)/C(C#N)=C/c1cccs1	14	-	-	-	-	-
C=CCSc1nc2c(c(C3CC=CCC3)c1C#N)CCC2 (stereo not drawn)	-	-	-	?	?	8.3µM
CN(C)c1cc[n+](CC(=O)Nc2ccc(Oc3ccccc3)cc2)cc1	-	-	-	-	?	?
SMILES	CHX counter	Shiga toxin inh	SARS PLP yeast	AMA1 RON2 block	Pf growth 48h	Pf growth 96h
Cc1cccc(NC(=O)C[n+]2ccc(N(C)C)cc2)c1	-	-	-	-	?	-
Clc1cnc(N/N=C/c2ccco2)c(Cl)c1	57	94	-	-	-	-
COc1ccc(C(=O)NC(=S)SCC(=O)O)cc1	15	26	-	-	-	-
O=C(Cc1ccc(Cl)cc1)NC1CCCCCC1	20	-	-	?	-	-
Cc1cccc(-n2ncc3c(NNC(=O)c4ccco4)ncnc32)c1	20.5	-	-	-	-	-
CC(C)CN(Cc1cc(=O)oc2cc3c(cc12)CCCC3)CC(C)C	-	-	-	-	1.3µM	?
O=C(CCC1CCCNC1)c1ccccc1 (stereo not drawn)	-	-	-	.	-	?
CCCN(C(=O)C1CCN(S(=O)(=O)c2ccc(OC)c(OC)c2)CC1)C1CCS(=O)(=O)C1 (stereo not drawn)	.	.	-	-	?	-
O=C(CCCOc1cccc(Br)c1)NC1CCC(O)CC1 (stereo not drawn)	-	-	-	-	-	-
CCCOc1ccc(C(=O)CCNc2cccc(Cl)c2)cc1	25	130	-	-	-	-
CN1CCN(c2ccc([N+](=O)[O-])c(-n3nc(-c4ccccc4)c4ccccc4c3=O)c2)CC1	-	-	-	-	?	8.3µM
Cc1nc(Nc2cnc(/C=C/c3cc(C(=O)Nc4cccc(C(F)(F)F)c4)ccc3C)cn2)cc(N2CCNCC2)n1	-	-	-	-	0.738µM	?
CC1(C)CC(=O)N(c2cc(Cl)cc(Cl)c2)C(=O)C1	-	-	-	-	-	-
COc1ccc(C2=Nc3nc(-c4ccccc4)cn3C(c3ccc(OC)cc3)C2)cc1 (stereo not drawn)	-	-	-	-	2.9µM	?
CCOC(=O)c1cnn(-c2nc(SC)nc3sc4c(c23)CCCC4)c1N	-	-	-	-	?	.
NNC(=O)c1nc[nH]c1C(=O)Nc1ccccn1	-	-	14.1µM	?	-	?
O=C1O[C@@H]([C@@H](O)CO)[C@@H](O)[C@H]1O	.	.	.	.	-	-
O=C(N/N=C/c1ccco1)c1cc(-c2ccccc2)n[nH]1	19.5	45.7	-	-	?	-
Cc1cccc(N2CC(C(=O)Nc3nnc(SCc4cccnc4)s3)CC2=O)c1 (stereo not drawn)	-	-	-	-	?	?
CCOC(=O)c1[nH]nc(C(=O)c2ccc(Br)cc2)c1O	-	63	-	-	-	-
Cn1ncc2c(Nc3ccc(Cl)cc3)ncnc21	31.5	-	-	-	-	-
C(=N\Nc1nc(-c2ccccc2)cs1)/c1ccncc1	42.8	51.1	-	-	-	?
CC(=O)c1sc2nc(-c3cccs3)ccc2c1N	46	101	-	-	.	-
CCC(=O)N(CCC(Cc1ccccc1)c1ccco1)Cc1ccco1 (stereo not drawn)	-	-	-	-	?	-
CCOC(=O)Cc1csc(NC(=O)c2csc(C)c2)n1	27.6	34.9	-	-	-	.
O=C(Nc1ccc2c(c1)CCC2)c1cc(=O)[nH]c2ccccc12	-	-	-	-	-	-
O=C(Nc1ccccc1)N1CCN(S(=O)(=O)c2ccccc2)CC1	-	-	-	-	-	-
CN(C)c1ccc(C(CNS(=O)(=O)c2ccc(F)cc2)c2c[nH]c3ccccc23)cc1 (stereo not drawn)	-	-	-	?	-	-
